BAZ2B inh: inhibitors of human BAZ2B bromodomain. Q9UIF8. AlphaScreen BAZ2B-H3K14Ac peptide displacement. Potency, µM (top dose mostly 114 µM), without a hit: at the highest dose activity change, negative = inhibition, hits mostly inhibitors. hit rate 4.4% among 360,000; further: on the % scale 0 is the no-effect control and ±100 the full control effect; nearly all actives have a fitted effect of over 60% in size
Target sequence (Q9UIF8 whole entry, looked up): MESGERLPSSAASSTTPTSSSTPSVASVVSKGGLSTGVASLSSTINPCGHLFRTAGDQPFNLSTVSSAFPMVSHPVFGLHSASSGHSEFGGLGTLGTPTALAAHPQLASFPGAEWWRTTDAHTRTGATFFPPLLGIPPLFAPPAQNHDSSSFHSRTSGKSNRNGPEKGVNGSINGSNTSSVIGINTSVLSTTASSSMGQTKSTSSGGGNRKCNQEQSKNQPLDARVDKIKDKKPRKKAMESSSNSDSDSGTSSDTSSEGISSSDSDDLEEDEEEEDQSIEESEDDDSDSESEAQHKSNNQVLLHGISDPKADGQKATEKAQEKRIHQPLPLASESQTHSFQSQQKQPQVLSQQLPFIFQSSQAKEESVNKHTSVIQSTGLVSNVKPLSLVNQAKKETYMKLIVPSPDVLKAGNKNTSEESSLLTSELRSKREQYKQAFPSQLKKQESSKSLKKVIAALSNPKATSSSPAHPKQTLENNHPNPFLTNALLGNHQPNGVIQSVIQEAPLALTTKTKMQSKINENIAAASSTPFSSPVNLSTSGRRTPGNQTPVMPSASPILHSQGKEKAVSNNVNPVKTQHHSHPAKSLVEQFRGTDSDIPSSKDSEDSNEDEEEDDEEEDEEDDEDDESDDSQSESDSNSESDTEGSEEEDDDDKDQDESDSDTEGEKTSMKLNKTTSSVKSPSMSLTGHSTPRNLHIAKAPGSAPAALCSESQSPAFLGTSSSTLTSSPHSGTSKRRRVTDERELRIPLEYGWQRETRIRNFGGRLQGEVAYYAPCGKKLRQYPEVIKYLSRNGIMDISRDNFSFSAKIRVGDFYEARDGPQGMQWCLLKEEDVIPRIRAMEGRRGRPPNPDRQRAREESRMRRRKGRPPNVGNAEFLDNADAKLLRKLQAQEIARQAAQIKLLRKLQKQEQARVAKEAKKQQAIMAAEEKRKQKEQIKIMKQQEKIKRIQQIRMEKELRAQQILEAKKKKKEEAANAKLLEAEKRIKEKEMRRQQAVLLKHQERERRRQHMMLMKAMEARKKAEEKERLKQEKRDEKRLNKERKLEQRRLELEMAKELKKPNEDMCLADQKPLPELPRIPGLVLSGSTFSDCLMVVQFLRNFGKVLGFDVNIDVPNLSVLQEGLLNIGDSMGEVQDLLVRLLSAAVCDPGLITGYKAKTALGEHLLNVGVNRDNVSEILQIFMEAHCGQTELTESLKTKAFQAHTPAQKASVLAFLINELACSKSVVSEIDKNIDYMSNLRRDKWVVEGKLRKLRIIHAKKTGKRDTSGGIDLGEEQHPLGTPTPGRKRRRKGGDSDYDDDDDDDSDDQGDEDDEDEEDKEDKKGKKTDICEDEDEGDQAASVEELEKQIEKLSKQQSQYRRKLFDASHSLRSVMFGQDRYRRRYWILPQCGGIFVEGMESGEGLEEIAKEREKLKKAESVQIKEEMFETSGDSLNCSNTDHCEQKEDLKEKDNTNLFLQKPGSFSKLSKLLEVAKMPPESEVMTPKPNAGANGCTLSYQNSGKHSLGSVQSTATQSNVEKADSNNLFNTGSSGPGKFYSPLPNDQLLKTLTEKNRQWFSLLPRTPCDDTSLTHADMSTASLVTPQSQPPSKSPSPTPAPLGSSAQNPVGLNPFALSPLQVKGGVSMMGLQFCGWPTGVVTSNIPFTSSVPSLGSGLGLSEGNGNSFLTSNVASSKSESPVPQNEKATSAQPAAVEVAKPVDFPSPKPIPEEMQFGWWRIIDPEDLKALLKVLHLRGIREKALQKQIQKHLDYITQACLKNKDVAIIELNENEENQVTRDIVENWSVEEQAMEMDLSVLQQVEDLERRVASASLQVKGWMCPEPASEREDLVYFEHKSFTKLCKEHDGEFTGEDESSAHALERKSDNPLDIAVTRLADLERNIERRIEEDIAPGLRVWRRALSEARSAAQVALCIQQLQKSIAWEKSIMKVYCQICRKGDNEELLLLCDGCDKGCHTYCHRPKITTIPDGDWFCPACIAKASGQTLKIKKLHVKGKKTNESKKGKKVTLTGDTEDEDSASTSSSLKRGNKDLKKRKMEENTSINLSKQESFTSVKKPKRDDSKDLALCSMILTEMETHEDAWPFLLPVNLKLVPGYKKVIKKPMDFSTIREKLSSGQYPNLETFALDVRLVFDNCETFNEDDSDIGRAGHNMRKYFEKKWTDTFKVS
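BAZ2B (50 nM) with biotin-H3(5-23)K14Ac peptide (50 nM) in PBS pH 7.4, 0.01% Tween-20, preformed 30 min, then compound 30 min at room temperature; top concentration 110uM. AlphaScreen streptavidin donor/nickel chelate acceptor beads (10 ug/mL final), 20 min dark, signal read.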
G9a inh: blocks human histone lysine methyltransferase G9a; Q96KQ7; hit rate 8.8% among 350,000; G9a H3K9 monomethylation, AlphaScreen, 2 h; Potency, µM (top dose mostly 102 µM), without a hit: top-dose activity, negative = inhibition, usual class: inhibitors; AID 504332; further: on the % scale 0 is the no-effect control and ±100 the full control effect; nearly all actives have a fitted effect of over 75% in size
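Methyltransferase reactions run at room temperature for 2 h (20 nM enzyme, 500 nM biotin-H3K9 peptide, 20 uM SAM) after a 15 min compound preincubation; product detected by AlphaScreen beads and anti-H3K9me1 antibody.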
L3MBTL1 inh: blocks human L3MBTL1 | AlphaScreen L3MBTL1–H3K9me1 peptide binding | Potency, µM (series often up to 57.1 µM), without a hit: at the highest dose activity, negative = inhibition, hits mostly inhibitors | hit rate 0.66% among 230,000; further: on the % scale 0 is the no-effect control and ±100 the full control effect; nearly all actives have a fitted effect of over 60% in size
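Read-out is AlphaScreen signal from streptavidin donor and nickel chelate acceptor beads (10 ug/mL final each) bridging L3MBTL1 (50 nM) and biotinylated K9-monomethylated H3(1-15) peptide (75 nM), after 30 min compound exposure at room temperature.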
HP1b binding inh: blocks HP1-beta chromodomain binding to methylated histone tails | Potency, µM (top dose mostly 114 µM), inactives show at the top dose activity change, negative = inhibition, usual class: inhibitors | hit rate 0.56% among 390,000 | AlphaScreen HP1-beta / biotin-H3K9me3 peptide binding; further: nearly all actives have a fitted effect of over 70% in size
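Compound inhibition of the preformed complex between 50 nM HP1-beta and 50 nM biotinylated H3K9me3 peptide was read by AlphaScreen. Buffer was PBS pH 7.4 with 0.01% Tween-20. Incubations ran 30 min at room temperature, with 10 ug/mL donor/acceptor beads.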
JMJD2A Tudor inh: inhibitors of human JMJD2A Tudor domain. AlphaScreen JMJD2A-Tudor / H3K4me3 peptide binding. Potency, µM (titrated, usually from 114 µM), without a hit: at the highest dose activity change, negative = inhibition, most hits filed as inhibitors. hit rate 4.4% among 390,000; further: on the % scale 0 is the no-effect control and ±100 the full control effect; nearly all actives have a fitted effect of over 50% in size
* hit, by the source's call; i = inactive; ? = inconclusive; / = no result given; [ ] = another dose, or the depositor's remark. Rows were chosen to be rich in hits. Some 11% of all compounds tested hit in one or more screens of this group. The call rests on the fitted dose curve; in most records, active means well fitted inhibition curve with a large enough effect; inconclusive means small, poorly fitted or top-dose-only effect; inactive means no such curve, though single readings can be large or run the other way. Potency means the concentration at half of the fitted maximal effect.

SMILES | BAZ2B inh | G9a inh | L3MBTL1 inh | HP1b binding inh | JMJD2A Tudor inh
COc1ccc(-n2c(C)cc(C(=O)CSc3nnc(-c4ccoc4C)n3C)c2C)cc1 | ? | 50µM* | -11% | ? | ?
Cc1ccc(-c2csc(NC(=O)CSc3nc(C)cc(=O)[nH]3)n2)cc1 | ? | 45µM* | / | 11% | ?
NS(=O)(=O)c1ccc(NC(=S)NC(=O)c2ccco2)cc1 | -20% | 56µM* | 7% | 6% | 25µM*
COc1ccc(Nc2c([N+](=O)[O-])ccc3c2=NC2(CCCCC2)N=3)cc1 | 7.1µM* | 10µM* | ? | 8.9µM* | 16µM*
Fc1ccc(C(c2nnnn2C2CCCC2)N2CCN(Cc3ccncc3)CC2)cc1 (stereo not given) | -2% | ? | -5% | 23% | -12%
COC(=O)c1c2c(nc3ccccc13)CCC2 | -37% | ? | / | 39% | -9%
Cn1c(CNC(=O)CCNC(=O)c2ccc(F)c(F)c2)cc(=O)n(C)c1=O | 2%[57.1 µM] | 13% | / | 21% | -13%
CCCCNC(=O)CSc1nc2n[nH]c(C)c2c(=N)n1-c1ccccc1CC | -2% | 4%[59 µM] | / | 37% | -2%
CC(=O)c1nnn(-c2nc(C#N)nc(N3CCOCC3)n2)c1C | / | / | / | 21%[57 µM] | -10%[57.1 µM]
Cc1ccc2cc(CCNC(=O)c3ccco3)c(=O)[nH]c2c1 | -1% | ? | 16%[11.4 µM] | 17% | -16%
Cc1ccccc1NC(=O)Cn1nc(-c2ccccc2)nc(Cc2ccccc2)c1=O | -5% | 5%[59 µM] | / | -10% | -20%
Cc1cccc(N2CCN(C(=S)c3ccc(-c4ccccc4[N+](=O)[O-])o3)CC2)c1 | 10µM* | 11µM* | ? | 16µM* | 8.9µM*
CCOc1ccc(C2C(C(=O)c3ccc(C)o3)=C(O)C(=O)N2c2cc(C)on2)cc1OC (stereo not given) | -26%[57.1 µM] | 50µM* | / | 11% | -34%
O=C(Nc1nnc(-c2ccc(F)cc2)o1)C1CCCN1S(=O)(=O)c1cccs1 (stereo not given) | 79µM* | ? | -3% | 35% | 45µM*
O=C(c1ccc2c(=O)n(-c3ccccc3)c(=O)[nH]c2c1)N1CCN(Cc2cccs2)CC1 | / | / | / | 40% | -10%
COc1cc(C2C(C(=O)c3cccs3)=C(O)C(=O)N2c2cc(C)on2)ccc1O (stereo not given) | ? | 50µM* | 2% | 18% | ?
CC(=O)c1ccc(NC(=O)CSc2ccsc2[N+](=O)[O-])cc1 | 35µM* | 50µM* | -21% | -3% | ?
Cc1ccccc1/C=N\NC(=O)c1ccc(Cn2cccn2)o1 | 1% | 2%[59 µM] | -2% | -1% | 56µM*
O=C(NCCc1ccccc1)C(=O)NCC1OCCCN1S(=O)(=O)c1cccs1 (stereo not given) | 8% | 102% | / | 40% | -22%
COCCNC(=O)c1nn(-c2ccc(C)cc2)c(=O)n(C)c1=O | -2% | 4%[59 µM] | / | -8%[57 µM] | -6%
COc1ccc(C(=O)NC(=S)NCCO)cc1Br | -3% | 45µM* | 2% | 6% | -27%
Cc1cc(C)nc(NS(=O)(=O)c2ccc(NC(=O)COc3ccc(Cl)cc3C)cc2)n1 | 5%[57.1 µM] | 10µM* | / | 40% | -10%
COc1ccc(C(=O)N2CCN(Cc3ccccc3[N+](=O)[O-])CC2)cc1 | 50µM* | 16µM* | 1% | ? | 22µM*
Cc1ccc(-c2cc3nccc(-c4cc([N+](=O)[O-])ccc4O)n3n2)cc1 | ? | -51%[59 µM] | / | 14% | -18%
COc1ccc(-n2c(=O)c3ccccc3n(Cc3ccc(F)cc3Cl)c2=O)cc1OC | 5% | 5%[59 µM] | / | 36% | -1%
SMILES | BAZ2B inh | G9a inh | L3MBTL1 inh | HP1b binding inh | JMJD2A Tudor inh
CC(C)CNC(=O)CN1c2cccc3cccc(c23)S1(=O)=O | 5% | 14% | / | 17% | 5%
CC1(C)Cc2c(c(N3CCOCC3)nc3sc(C(=O)Nc4cccc(Cl)c4)c(N)c23)CO1 | -8%[57.1 µM] | 79µM* | / | 42% | -8%
COc1nccnc1NS(=O)(=O)c1ccc(NC(=S)NC(=O)c2ccc(F)c(F)c2)cc1 | ? | 50µM* | 0% | -2% | -14%
COc1ccc(C(OCC(O)CNCCc2ccc(S(N)(=O)=O)cc2)c2ccc(OC)cc2)cc1 (stereo not given) | -27% | -7% | / | 10% | -30%
O=C(CCCCCn1c(=O)c2sccc2n(CC(=O)Nc2cccc(Cl)c2)c1=O)NCc1ccc2c(c1)OCO2 | ? | -41%[59 µM] | / | 12% | -8%
O=S(=O)(c1ccc(Cl)cc1)N1CCN(c2nc(Nc3cc(Cl)ccc3O)nc3ccccc23)CC1 | / | / | / | i | -34%[80.7 µM]
Cc1cc(N2CCN(C)CC2)nc2ccc(NC(=S)NCc3cccs3)cc12 | -33% | 40µM* | / | -7% | -33%
Cc1ccc2oc(C(=O)N(Cc3ccccc3F)C3CCS(=O)(=O)C3)c(C)c2c1 (stereo not given) | -12% | -22%[59 µM] | / | 38% | -20%
c1cc[n+](CCC[n+]2ccccc2)cc1 | 0% | 11µM* | / | 11% | ?
COc1ccc(C(=O)NCCSc2c(C)[nH]c3ccccc23)cc1 | 71µM* | -49%[59 µM] | / | 16% | -33%
COc1cc2sc(-c3ccccc3OC)c(-c3ccc(OCCN4CCCCC4)cc3)c2cc1OC | / | / | -13% | ? | 28µM*
CC(=O)Nc1ccc(NC(=O)C(C)Sc2n[nH]c(-c3ccc(C)cc3)n2)cc1 (stereo not given) | 10% | 40µM* | -2% | -3% | -24%
COc1ccc(S(=O)(=O)N2CCOCC2)cc1NC(=O)CCNC(=O)c1ccc(Cl)cc1 | 6% | -32% | 2% | 29% | -6%
COc1ccc(-c2nsc(SCC(=O)Nc3cc(C)on3)n2)cc1 | 4% | 3.5µM* | -12% | ? | ?
CCN(CC)C(=O)CSc1nc2cc3c(cc2c(=O)n1Cc1ccc(C(=O)NCCc2ccc(OC)c(OC)c2)cc1)OCO3 | -9% | -6%[59 µM] | / | 30% | -13%
COc1c(C)cc(S(=O)(=O)NCCc2c(C)[nH]c3ccccc23)c(C)c1C | 40µM* | ? | / | -19% | ?
Cc1nnsc1-c1nc2ccccc2[nH]1 | / | 28µM* | 0% | 61% | -2%
CCCCSc1nnc(-c2ccccc2NC(C)=O)c(=O)[nH]1 | 5% | / | 10% | 43% | -8%
CC1CC(C)CN(CCC(=O)Nc2cccc(Cl)c2)C1 (stereo not given) | -13% | -35%[2.33 µM] | / | 29% | 0%
Cc1cc(-c2ccccc2)c2c(=O)n(-c3ccccc3)[nH]c2n1 | ? | 11µM* | ? | 5% | -34%
COc1ccc(N2C(=O)CC(Nc3ccc(C(=O)O)cc3)C2=O)cc1OC (stereo not given) | -17% | 40µM* | 8% | 62% | 10%
N#C/C(=C/c1ccccc1)C(=O)NCc1ccccc1 | -15% | -8%[59 µM] | 2% | 19% | -6%
COc1ccc(O)c(C(=O)c2cnn(-c3ccccc3)c2)c1 | -27% | 4.5µM* | / | -15% | -32%
COc1ccccc1CN1CCCC(CN(CCN(C)C)C(=O)C2CCCC2)C1 (stereo not given) | 4% | -7% | 2% | 5% | -6%
CC=C1C2C=C(C)CC1(N)c1ccc(=O)[nH]c1C2 (stereo not given) | / | 47%[59 µM] | / | / | /

Assay outcomes: PubChem, National Center for Advancing Translational Sciences (NCATS)
